The list is not random: actives were taken first. Their share in the collection is about 4.1%.
ssDAF-12 act = S. stercoralis DAF-12 activation, primary screen. AID 652126. HEK293 ssDAF-12/GRIP1 lit1-tk-luc reporter, luminescence; % of 3 µM dafachronic acid response. activation, % at 6.8 µM. actives 1% (n = 370,000);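 active = activation above the mean over all tested compounds plus 3 SD, cut at about 0.9% in these data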
hgDAF12 agonist = agonists of H. glycines DAF-12 nuclear receptor; HEK293 GAL4-hgDAF12 UAS-luciferase reporter, agonist luminescence; normalized to butyrate control; AID 687014; actives 1.8% (n = 370,000); activation, % at 6.8 µM;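 active = activation above a cutoff set at the mean of all screened compounds plus 3 SD, cut at about 10% in these data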
hcDAF-12 act = activators of H. contortus DAF-12 nuclear receptor; actives 1.4% (n = 370,000); activation, % at 6.8 µM; HEK293 hcDAF-12 lit1-tk-luc reporter, luminescence; 0% DMSO, 100% Δ7-dafachronic acid;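 active = activation above the mean of all tested compounds plus 3 SD, cut at about 5.5% in these data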
DAX1 inh-1 = NR0B1 (DAX1) inhibition. HEK293 Gal4-DAX1 luciferase reporter, luminescence. inhibition, % at 6.75 µM. actives 0.99% (n = 340,000);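 active = inhibition above the mean over all tested compounds plus 3 SD, cut at about 4.2% in these data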;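 note: inhibition shows as a rise in luminescence from relieved DAX1 repression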
Target sequence (P51843 207-470 limits assumed): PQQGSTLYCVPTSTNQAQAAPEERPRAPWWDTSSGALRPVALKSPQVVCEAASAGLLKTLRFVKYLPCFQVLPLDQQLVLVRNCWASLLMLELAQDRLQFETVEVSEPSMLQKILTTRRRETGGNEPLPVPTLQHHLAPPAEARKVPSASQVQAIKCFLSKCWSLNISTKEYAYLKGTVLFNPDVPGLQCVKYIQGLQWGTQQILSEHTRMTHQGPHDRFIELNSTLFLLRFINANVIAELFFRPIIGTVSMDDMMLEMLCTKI
DAX1 inh-2 = inhibitors of DAX1 repression of SF-1 activated StAR promoter. HEK293T StAR-luciferase reporter, SF-1/DAX-1 repression relief. inhibition, % at 6.8 µM. actives 1.1% (n = 370,000);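 active = inhibition above the mean over all tested compounds plus 3 SD, cut at about 3.6% in these data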;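 note: higher inhibition means more luminescence from relief of DAX-1 repression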
Each line names hits and unclear results; the compound was inactive in the other large screens.

O=C1Nc2ccc(F)cc2C12Nc1ccccc1-c1nnc(SCc3ccccc3)nc1O2 (centres undefined)	hcDAF-12 act 5.6
O=c1c(O)c(-c2ccc(O)c(O)c2)oc2cc(O)cc(O)c12	hgDAF12 agonist 12
O=C(O)c1ccc(COc2ccc3ccccc3c2)o1	hgDAF12 agonist 10.5
CCCN1C(=O)c2cc(C(=O)O)ccc2C1O (centres undefined)	none
CCN(C(=O)[C@@H](C)[C@@H](O)c1ccc(Cl)cc1)c1ccccc1	none (no result: DAX1 inh-1)
CCOc1ccc(-n2c(SCC(=O)Nc3ccc(S(=O)(=O)Nc4cc(C)nc(C)n4)cc3)nnc2-c2ccc(OC)cc2)cc1	none (no result: DAX1 inh-1)
COCc1cc(C)n(CC(=O)N/N=C/c2ccc(-c3ccc(Cl)c(C(=O)O)c3)o2)c(=O)c1C#N	ssDAF-12 act 0.9
CCC(C)NS(=O)(=O)c1ccc(NC(=O)C2CCN(C(=O)c3ccco3)CC2)cc1 (centres undefined)	none
CC(S(=O)(=O)c1ccccc1)S(=O)(=O)c1ccccc1	DAX1 inh-1 5.0
Cc1nccnc1Sc1ccccc1	ssDAF-12 act 2.0
O=C(CSc1nnc(-c2ccncc2)n1-c1ccccc1)Nc1cccc2ccccc12	none (no result: DAX1 inh-1)
NC(=O)C1CCN(CC(=O)N2N=CCC2c2ccccc2)CC1 (centres undefined)	none
O=C(CSC1CC(=O)N(CCc2ccccc2)C1=O)Nc1cccc(Cl)c1 (centres undefined)	none
CCOC(=O)NC1(NC(C)C)Oc2ccccc2O1	none
COc1ccccc1CN(C)C(=O)C1CCCN(c2nc3ccccc3o2)C1 (centres undefined)	none (no result: DAX1 inh-1)
CN(C)c1ccc(N=Nc2ccc(S(N)(=O)=O)cc2)cc1	hgDAF12 agonist 11
Cc1ccc(Cn2nnc3c2-c2ccccc2S(=O)(=O)N(C(C)(C)C)C3)cc1	none (no result: DAX1 inh-1)
CC(Oc1ccc2c3c(c(=O)oc2c1)CCC3)C(=O)NCC1CCC(C(=O)O)CC1 (centres undefined)	DAX1 inh-1 4.7
Cc1ccc(-c2cc(-c3ccccc3)nc(Cl)n2)cc1	hcDAF-12 act 6.0
CCCc1cc(=O)oc2cc(OC(C)C(=O)NCC3CCC(C(=O)O)CC3)c(Cl)cc12 (centres undefined)	DAX1 inh-1 4.5
Fc1ccc(-n2nnc(-c3cccnc3)n2)cc1	hgDAF12 agonist 10.9
Cc1cccc(C)c1NC(=O)C1C(c2ccc3c(c2)OCO3)=Nc2ccccc2N1C(=O)c1ccccc1 (centres undefined)	none (no result: DAX1 inh-1)
COc1ccc(C)c2sc(=NC(=O)C(C)C)n(C)c12	none
Cn1c(NCc2c(O)ccc3ccccc23)nc2ccccc21	none
CC(=O)c1cccc(NC(=S)NC(=O)c2cncc(Br)c2)c1	none
C/C=C/c1ccc(OCC(=O)OCc2csc(CC(=O)Nc3ccccc3C)n2)c(OC)c1	DAX1 inh-1 5.9
COc1ccc(/C=N/NC(=O)c2cc(C34CC5CC(CC(C5)C3)C4)[nH]n2)cc1OC	none
CCn1c2ccccc2c2cc(NC(=O)COC(=O)c3ccc(F)cc3Cl)ccc21	none (no result: DAX1 inh-1)
CCOC(=O)[C@]12CCCC=C1N(CCCOC)C(=O)[C@@H]2CC(=O)NCC12CC3CC(CC(C3)C1)C2	none (no result: DAX1 inh-1)
CCn1c(SCC(=O)c2ccc(-c3ccccc3)cc2)nnc1-c1ccccc1OC	none (no result: DAX1 inh-1)
CC(C)CCSc1nc2ccccc2[nH]1	hgDAF12 agonist 13
O=C(NCCN1CCC(Cc2ccccc2)CC1)C1CCCN(S(=O)(=O)c2ccc(Cl)s2)C1 (centres undefined)	none (no result: DAX1 inh-1)
O=C(c1ccc([N+](=O)[O-])cc1)N1CCCC1	none
CCC(C)[C@H](N)C(=O)NC[C@H]1CC[C@H](C(=O)N[C@@H](Cc2ccccc2)C(=O)O)CC1 (some centres undefined)	none
C=CCc1ccc(OCCCOc2ccc(C)c(C)c2)c(OC)c1	none
CCCc1ccc(OCc2ccc(C(=O)O)o2)c(OC)c1	none
COC(=O)[C@]12C[C@H](CC(=O)N3CCCC3)C(=O)N(Cc3cccc4ccccc34)C1=C[C@H](C1CCCC1)O[C@@H]2C	none (no result: DAX1 inh-1)
C=CCC1(CC=C)CCCN1C(=O)c1ccc2oc(CCCC)nc2c1	hgDAF12 agonist 12, hcDAF-12 act 6.3, DAX1 inh-1 4.9
O=C(Nc1nc(-c2ccccc2)ns1)c1ccncc1	DAX1 inh-1 8.4
Cc1ccccc1-c1nnc(-c2ccccc2C)o1	hgDAF12 agonist 11.3
c1ccc(Nc2c(-c3ccco3)nc3ccccn23)cc1	hcDAF-12 act 6.0
COc1ccc(N2CCN(CCCNC(=O)COc3ccc(F)cc3)CC2)cc1	none (no result: DAX1 inh-1)
NC(=O)C[n+]1cccc2ccccc21	none
CC1=NN(C(=O)c2ccccc2F)C(O)(c2ccc(Cl)cc2)C1 (centres undefined)	DAX1 inh-1 6.2
O=C1CC(c2ccc(S(=O)(=O)NCc3ccccc3)cc2)CN1 (centres undefined)	DAX1 inh-1 5.6
Nc1ccc(N=Nc2ccccc2O)c(N)c1	ssDAF-12 act 1.6 (no result: DAX1 inh-1)
COCCN1CCCc2nc(-c3ccc(Br)cc3)ccc21	hgDAF12 agonist 10.5, DAX1 inh-2 4.0 (no result: DAX1 inh-1)
O=C(NNC(=O)c1c(O)c2ccccc2[nH]c1=O)c1ccccc1Br	ssDAF-12 act 0.9
c1ccc(SCCN2CCc3ccccc3C2)cc1	none
O=C(Cc1ccc(Br)cc1)Nc1ccc(Cl)cc1	none
FC(F)(F)c1ccc(NCCc2ccccc2)nc1	DAX1 inh-1 5.1
CCCC[C@H]1C2CC(OC(=O)Nc3ccc4c(c3)OCO4)C(C2)[C@H]2CCCCN21 (some centres undefined)	none (no result: DAX1 inh-1)
CCC(=O)Nc1ccc2oc(-c3ccccc3Br)nc2c1	hgDAF12 agonist 11
CC(Cc1ccccc1)=NNc1ccc([N+](=O)[O-])cc1[N+](=O)[O-]	ssDAF-12 act 2.4
COc1ccc(/C=C2\SC(=S)N(N3C(=O)CCC3=O)C2=O)cc1O	DAX1 inh-1 4.4
Cc1ccc(C(=O)NCCSC(C)(C)C)cc1	hgDAF12 agonist 11, DAX1 inh-2 4.0
COC(=O)c1ccc2c(C(C)c3ccccc3O)c[nH]c2c1 (centres undefined)	none (no result: DAX1 inh-1)
COc1oc(-c2ccccc2)nc1C(F)(F)F	DAX1 inh-1 4.3
COn1c(-c2ccc(Cl)cc2)nc2ccc(Cl)cc21	none
Cc1ccc2nc(-c3cccc(S(=O)(=O)N(C)C)c3)cn2c1	hgDAF12 agonist 10.6
COc1ccc(/C=C/C(Cc2cccc(C(C)=O)c2)c2ccc(C)cc2)cc1 (centres undefined)	none (no result: DAX1 inh-1)
Cc1cn(CCC(=O)Nc2ccccc2N2CCOCC2)c2ccccc12	hcDAF-12 act 6.0, DAX1 inh-1 6.8
O=C(NCc1ccc(Cl)cc1)c1ccc(-c2ccc(F)c(F)c2)c2ccoc12	none (no result: DAX1 inh-1)
CC(OC(=O)CCCN=C1NS(=O)(=O)c2ccccc21)C(=O)NC1CCCCC1C (centres undefined)	none
CC(C)(C)OC(=O)n1cc(-c2ccccc2)c2c(-c3ccccc3)c(O)ccc21	none (no result: DAX1 inh-1)
COc1cccc(CCc2nnc(CCC(=O)N3CCCC3c3nccs3)o2)c1 (centres undefined)	DAX1 inh-1 4.2

Compound activity deposited in PubChem by The Scripps Research Institute Molecular Screening Center.
